This is an account of results in PubChem BioAssay AID602420 (Johns Hopkins Ion Channel Center, 2012).

In all, about 2,300 compounds went through this assay and about 430 (19%) were called active.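 The calls were made as follows: active = remaining agonist calcium response no higher than 100% minus 3 SD of agonist-only control wells, with starting fluorescence near control levels; inactive = the rest.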 The list is a sample of the results.

For this test, the target named is Mas-related G-protein coupled receptor member X1 (Homo sapiens) (UniProt Q96LB2). The test can be described thus: MrgX1 receptor antagonists, duplicate retest, confirmation, HEK293 cells, Fluo-4 calcium flux (AID 602420). To be noted: MrgX1-HEK293, BAM8-22 calcium flux, at 10 µM; stronger effect = lower value.
Chain of Mas-related G-protein coupled receptor member X1 (Homo sapiens) (Q96LB2 whole entry, looked up): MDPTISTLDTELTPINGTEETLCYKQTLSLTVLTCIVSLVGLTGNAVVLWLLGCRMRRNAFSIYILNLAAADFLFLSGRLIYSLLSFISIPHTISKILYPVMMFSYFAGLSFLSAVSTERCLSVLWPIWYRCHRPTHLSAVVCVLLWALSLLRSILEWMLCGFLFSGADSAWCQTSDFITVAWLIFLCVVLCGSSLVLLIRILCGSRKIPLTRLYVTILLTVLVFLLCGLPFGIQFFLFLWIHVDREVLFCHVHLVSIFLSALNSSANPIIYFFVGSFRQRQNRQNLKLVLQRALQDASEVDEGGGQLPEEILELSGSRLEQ
Take `CC(C)OCCCNc1ncnc2c1[nH]c1ccc(F)cc12`: the remaining BAM8-22 calcium response % of control (stronger effect = lower value) entry is “inactive”.

Take `Cc1ccc2nc(-c3ccc(NC(=O)CN(C)S(=O)(=O)c4ccccc4)cc3)sc2c1`: the remaining BAM8-22 calcium response % of control (stronger effect = lower value) result was “inactive”.

As for `O=c1cc(CSc2ccccn2)nc(N2CCN(c3ccccc3)CC2)[nH]1`, the remaining BAM8-22 calcium response % of control (stronger effect = lower value) result is “inactive”.

In the case of `CCOC(=O)Cc1csc(SCc2cc(=O)oc3cc(O)ccc23)n1`, the remaining BAM8-22 calcium response % of control (stronger effect = lower value) was 85.3% (active).

Take `CC(C)NC(=S)Nc1cccc2cnccc12`: the remaining BAM8-22 calcium response % of control (stronger effect = lower value) was 82.2% (active).

With `CC(=O)N(C)c1ccc(NC(=O)C(F)(F)F)cc1`, the remaining BAM8-22 calcium response % of control (stronger effect = lower value) entry is “inactive”.

For `COc1ccc([N+](=O)[O-])cc1NC(=O)COC(=O)/C=C/c1ccco1`, the remaining BAM8-22 calcium response % of control (stronger effect = lower value) entry is “inactive”.

For `CCCCCCCCCCOC(=O)Cn1c(COc2ccc(C)cc2)[n+](C)c2ccccc21`, the remaining BAM8-22 calcium response % of control (stronger effect = lower value) result was “inactive”.

Take `Cc1nn(-c2ccccc2)c(C)c1NC(=O)COc1ccc(Cl)cc1Cl`: the remaining BAM8-22 calcium response % of control (stronger effect = lower value) entry is “inactive”.

Consider `Cc1cccn2c(=O)c(/C=C3\SC(=S)N(CC(C)C)C3=O)c(NCCCOC(C)C)nc12`, for which the remaining BAM8-22 calcium response % of control (stronger effect = lower value) was 63.8% (active).

`Clc1ccc(-c2nc3ccccn3c2CN2CCSCC2)cc1`: the remaining BAM8-22 calcium response % of control (stronger effect = lower value) entry was “inactive”.

Turning to `CCc1cc(=O)oc2cc(C)cc(OCC(=O)N3CCC[C@@H]3C(=O)O)c12`, the remaining BAM8-22 calcium response % of control (stronger effect = lower value) result is “inactive”.

Turning to `C=CCNC(=O)c1csc(-c2ccccc2)n1`, the remaining BAM8-22 calcium response % of control (stronger effect = lower value) result was “inactive”.

As for `CCS(=O)(=O)c1ccc2c(c1)N(S(=O)(=O)c1ccccc1)CC(C(=O)O)O2` (stereo not drawn), the remaining BAM8-22 calcium response % of control (stronger effect = lower value) entry was “inactive”.

For the compound `CCOC(=O)Nc1ccc2c(c1)N(C(=O)CCN1CCN(CCO)CC1)c1ccccc1CC2`, the remaining BAM8-22 calcium response % of control (stronger effect = lower value) entry was “inactive”.

On to `Cc1ccc2cc(/C=N/Nc3ccc(C(=O)O)cc3)c(Cl)nc2c1`, for which the remaining BAM8-22 calcium response % of control (stronger effect = lower value) was 37.2% (active).

`Cc1ccc(CS(=O)(=O)c2ncc(Cl)c(C(=O)Nc3nnc(C)s3)n2)cc1`: the remaining BAM8-22 calcium response % of control (stronger effect = lower value) was 81.2% (active).

On to `CN(CC(=O)Nc1ccccc1Cl)C(=O)COc1cccc2c1OC(C)(C)C2`, for which the remaining BAM8-22 calcium response % of control (stronger effect = lower value) result was “inactive”.

`O=C(COc1ccc(Cl)cc1)NC(=S)Nc1ccccc1N1CCOCC1`: the remaining BAM8-22 calcium response % of control (stronger effect = lower value) result is “inactive”.

As for `CCCCCCCCCCOC(=O)Cn1c(COc2cccc(OC)c2)[n+](C)c2ccccc21`, the remaining BAM8-22 calcium response % of control (stronger effect = lower value) is 53.5% (active).

On to `COc1ccc(C(=O)CSc2n[nH]c(N)n2)cc1`, for which the remaining BAM8-22 calcium response % of control (stronger effect = lower value) result was “inactive”.

Turning to `O=C(CSc1c2c(nc3ccc(Cl)cc13)CCCC2)NCc1ccco1`, the remaining BAM8-22 calcium response % of control (stronger effect = lower value) entry is “inactive”.

`CCOC(=O)c1cn(Cc2cccc(C)c2)nn1`: the remaining BAM8-22 calcium response % of control (stronger effect = lower value) entry is “inactive”.

For `Cc1nn(-c2ccccc2)c2c1C(c1ccc(F)cc1)C(C#N)=C(N)O2` (stereo not drawn), the remaining BAM8-22 calcium response % of control (stronger effect = lower value) result is “inactive”.

In the case of `CCOC(=O)CNC(=O)CSc1nc2cccnc2n1CC`, the remaining BAM8-22 calcium response % of control (stronger effect = lower value) entry was “inactive”.

Consider `CCOc1cc(-c2conc2N)cc(OCC)c1OCC`, for which the remaining BAM8-22 calcium response % of control (stronger effect = lower value) result was “inactive”.

On to `CCc1cc2c(SCC(=O)Nc3ncc(Cl)c(C)c3Cl)ncnc2s1`, for which the remaining BAM8-22 calcium response % of control (stronger effect = lower value) result was “inactive”.

As for `N#CC1=C(N)Oc2c(sc3ccccc23)C1c1ccco1` (stereo not drawn), the remaining BAM8-22 calcium response % of control (stronger effect = lower value) result is “inactive”.

`COc1cccc(CNC(=O)C2CCN(S(=O)(=O)c3cccc4cccnc34)CC2)c1`: the remaining BAM8-22 calcium response % of control (stronger effect = lower value) result is “inactive”.

Consider `CCN(CC)c1ccc(C2C3CCCCC3(O)CCN2CC(=O)Nc2ccccc2)cc1` (stereo not drawn), for which the remaining BAM8-22 calcium response % of control (stronger effect = lower value) result was “inactive”.

As to `CCc1nnc(NC(=O)CSc2nc3c(c(=O)n2-c2ccccc2OC)SCC3)s1`, the remaining BAM8-22 calcium response % of control (stronger effect = lower value) result was “inactive”.

`CN1C(CC(=O)Nc2ccc(Br)cc2)c2ccccc2CC1(C)C` (stereo not drawn): the remaining BAM8-22 calcium response % of control (stronger effect = lower value) result is “inactive”.

In the case of `CCNC(=O)c1c(O)c2cccc3c2n(c1=O)CC3`, the remaining BAM8-22 calcium response % of control (stronger effect = lower value) result was “inactive”.

For `CCOc1ccc(NC(=O)CCNC(=O)c2ccc(Br)cc2)cc1`, the remaining BAM8-22 calcium response % of control (stronger effect = lower value) result was “inactive”.

`Cc1cc(C)n(CCNC(=O)CC2C(=O)NCCN2Cc2ccc(C)o2)n1` (stereo not drawn): the remaining BAM8-22 calcium response % of control (stronger effect = lower value) entry is “inactive”.

Take `CN(c1cccc(NC(=O)Nc2ccc(Cl)cc2)c1)S(C)(=O)=O`: the remaining BAM8-22 calcium response % of control (stronger effect = lower value) is 44.9% (active).

Take `O=C(Cc1ccccn1)c1ccc(O)cc1O`: the remaining BAM8-22 calcium response % of control (stronger effect = lower value) was 77.8% (active).

On to `CCOC(=O)C1=C(O)/C(=C/c2cc(C)n(-c3ccccc3)c2C)N=C1C`, for which the remaining BAM8-22 calcium response % of control (stronger effect = lower value) entry was “inactive”.

For `O=C(Nc1ccc(Cl)cc1)Nc1ccc(Oc2cccnc2)nc1`, the remaining BAM8-22 calcium response % of control (stronger effect = lower value) is 80.3% (active).

As for `O=S(=O)(c1ccc2ccccc2c1)N1CCN(S(=O)(=O)N2CCOCC2)CC1`, the remaining BAM8-22 calcium response % of control (stronger effect = lower value) result is “inactive”.

`Cc1cccc(NC(=O)COc2ccccc2C)n1`: the remaining BAM8-22 calcium response % of control (stronger effect = lower value) entry is “inactive”.

Regarding `CN(C)CCn1c(=S)[nH]c2ccc(Cl)cc2c1=O`, the remaining BAM8-22 calcium response % of control (stronger effect = lower value) result is “inactive”.

In the case of `Cc1ccc(-c2nn(C(C)(C)C)c3ncnc(N)c23)cc1`, the remaining BAM8-22 calcium response % of control (stronger effect = lower value) entry is “inactive”.

As to `COCCCNC(=O)C1CCN(c2ccc(N3CCOCC3)nn2)CC1`, the remaining BAM8-22 calcium response % of control (stronger effect = lower value) result is “inactive”.

With `CCCCOC(=O)CNc1nnc(SCC(=O)OCC)[nH]c1=O`, the remaining BAM8-22 calcium response % of control (stronger effect = lower value) was 70.5% (active).

Take `S=C(NCc1ccc(Cl)cc1)NC12CC3CC(CC(C3)C1)C2`: the remaining BAM8-22 calcium response % of control (stronger effect = lower value) is 68.5% (active).

In the case of `COc1cc(C2/C(=C(\O)c3ccc4c(c3)CC(C)O4)C(=O)C(=O)N2Cc2ccco2)ccc1O` (stereo not drawn), the remaining BAM8-22 calcium response % of control (stronger effect = lower value) entry is “inactive”.

Turning to `CCOC(=O)C1=C(O)CSC1=Nc1cccc(Cl)c1`, the remaining BAM8-22 calcium response % of control (stronger effect = lower value) result is “inactive”.

With `C=CCSc1nc(Cc2ccc(Cl)cc2)nc2ccccc12`, the remaining BAM8-22 calcium response % of control (stronger effect = lower value) result was “inactive”.

For `CC(C)(C)n1c(=O)[nH]c2c(c1=O)CCC2`, the remaining BAM8-22 calcium response % of control (stronger effect = lower value) entry is “inactive”.

Take `O=C(Cc1nc2ccccc2[nH]c1=O)c1ccc(Cl)cc1`: the remaining BAM8-22 calcium response % of control (stronger effect = lower value) was 64.3% (active).

Turning to `CC(=O)N(C1=C(Cl)C(=O)c2ccccc2C1=O)c1ccc(C(=O)O)cc1`, the remaining BAM8-22 calcium response % of control (stronger effect = lower value) entry is “inactive”.

For `Cc1ccc(Cc2cnc(N)s2)o1`, the remaining BAM8-22 calcium response % of control (stronger effect = lower value) entry is “inactive”.

In the case of `COCC(C)NC(=O)c1ccc(Cl)c(Cl)c1` (stereo not drawn), the remaining BAM8-22 calcium response % of control (stronger effect = lower value) result is “inactive”.

For the compound `CCOc1ccc(C(=O)NC2CCN(S(=O)(=O)CC)CC2)cc1`, the remaining BAM8-22 calcium response % of control (stronger effect = lower value) result was “inactive”.

On to `CCC1CCCCN1CCNC(=O)c1[nH]c(C)c(C(C)=O)c1C` (stereo not drawn), for which the remaining BAM8-22 calcium response % of control (stronger effect = lower value) entry is “inactive”.

Turning to `Cc1ccc2nc(-c3ccc(NC(=O)c4cccnc4)cc3)oc2c1`, the remaining BAM8-22 calcium response % of control (stronger effect = lower value) was 67.5% (active).

In the case of `FC(F)Oc1ccc(NC(=S)NCc2ccco2)cc1Cl`, the remaining BAM8-22 calcium response % of control (stronger effect = lower value) result was “inactive”.
